# Laboratory results reported in the supplement of paper PMC11417369.
# Over roughly 25,000 sequences, “ln(normalized median fluorescence intensity)” has its median near 7.1; the highest 2% begin near 10. The sample as a whole holds a higher share of the highest values than the screen did.
# Tested on: PfSIP2 AP2 domain 1 (GST-tagged)
# Experiment: gcPBM binding intensity (ln(normalized median fluorescence intensity)); higher = stronger DNA binding
# Method in brief: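 The binding buffer was 1× PBS containing 1% milk, 0.2 mg/ml BSA, 0.5% salmon testes DNA and 0.03% Triton X-100. In it, GST-tagged P. falciparum DNA-binding domains expressed in E. coli were applied for 1 h to an Agilent 4 × 180k array of primer-extended double-stranded 36-bp intergenic genomic probes plus negative controls. Binding intensity, read with Alexa488 anti-GST antibody and a 488 nm scan, is the highest Masliner-normalised natural-log median intensity across replicate spots of either probe orientation.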
row,Sequence,gcPBM binding intensity (ln)
1,TTTTAATTTATTTATGCACACATATATAATTACACA [CACACA_site8126],7.52
2,TTCTATGCATTTATAGTGCATGTAAAATATAAGATA [GTGCAC_site9466],10.9
3,TCTATATAATACCAATGTACATAGTTTTAAGCATAA [XGTACX_site1889],6.93
4,TGTTATTATAACATTTTTTTCAAAATAGCTTTAGAA [CACACA_negctrl_site266],6.77
5,ACATTAAAAAATTGTTTGCACTATATAAAATATTAA [GTGCAC_site9728],8.2
6,TTTTTTTTTTTTTTGTGTACTAATATTATAAATTTT [XGTACX_site4405],7.01
7,TTTTTATTTATATGATACTTATATATATATATATAT [CACACA_negctrl_site462],9.5
8,TTATTTTATTTAGGGTGTACCCAATTTTTCCATATG [XGTACX_site4957],6.78
9,TGCAAGCTTATATAGGTGCACATGTATACGTGTTCA,11.3
10,AACTGTAAAAAATATAAACACACATAGAAATATATA [CACACA_site8002],7.01
11,ACGAAAAGATATATATGTACATATATTAAAAAAAAA [XGTACX_site1517],7.01
12,ATTTTTTTCTTAGGAGTGCACTTATATTTATTTTAT,11.2
13,ATATATATATTTTATGCATGTTCATTTTCTATATTT [TGCATGCA_site442],8.1
14,ATATATCATATTATAGTGCATTTATAATAATATTAT,9.33
15,CATATTATTATTTTGGTGCATACTTATATATATTTT,9.74
16,ATATATTATGGGTGTGCACACAATATTTATATGTTC [CACACA_site2270],8.64
17,AAAAAAAAAAAAAGAACACACACAGTGCACATTCGG [CACACA_site8163],10.6
18,TATACAAGTATATAGGTGCATATATAAGTATATATT [GTGCAC_site9994],10.3
19,ATATATATATATAGTGCACACTTAAGAATATAAAGA [CACACA_site4771],10.2
20,TTTTGTTACTTTTATGTGCACTTATAAAACGAACTA [GTGCAC_site9551],10.3
21,TATGTTTTTACGTGTGTGCACTTTGTAGAGATAAGT,10.7
22,TCTTACGGATTCATTGTGCACATATATATATATATA [GTGCAC_site9896],9.46
23,AAAAAAAGAAAAATTGCACACACTTATAAAAATATA [CACACA_site4014],6.99
24,CATGAATATTTTAATGTGCACATTTATCATTATATG,8.69

row,Sequence,gcPBM binding intensity (ln)
1,CATAATATATATTGAGCATGCTACTATTGTTAGAAA [TGCATGCA_site740],6.93
2,CTTTCGGTTGGAGAGGTGCGCTTCTCCTTTATAATA,11
3,TTTATATATTTATTCACACATATAATATTCCGTCGT [CACACA_site6120],6.88
4,TAAATATAACAGAATAATATGTGGATTAATAAATGA [CACACA_negctrl_site438],6.81
5,TTTGTTCATATTATTGTGCACTTAAACGTAACAAAA [GTGCAC_site9505],10.2
6,ATTATTTTTCTATGTGTGCACGTGTGGAATGTGTCT [GTGCAC_site9507],10.3
7,GCCAATAAAGATGTGGTGCATTATATATATATATAT,10.6
8,TGAATAATCAATAGTACACACATATAAATATATATA [CACACA_site2813],7.28
9,ATGGTATAAAAAAATACACACTTATATATATTCTTA [CACACA_site4427],6.86
10,CTTTCTATATAAAATCGTACATATATAATATTATAT [XGTACX_site5807],7.3
11,CACATAAAATAAGGTGCATGCAAACGAGAAAATAAA [TGCATGCA_site75],11
12,TAATTAATTTACATTTTAATTTTATACAAAATTTAT [CACACA_negctrl_site830],6.7
13,AAAAAATAAATAAATACACACACACTAATATATATA [CACACA_site8488],7.67
14,GGACAAGAATAGTGCACATGCAATGTTATTTTTTAT [TGCATGCA_site450],10.9
15,TAATATTTATGTTAATGTACAAAAAAACAAAACAAA [XGTACX_site301],7.09
16,CTTTTAGAATAATCAGTGCAAAAAAAAAAAAAAAAA,8.42
17,AATAAAAAAAAAAATAATATATATGTATAAATATAT [CACACA_negctrl_site1561],6.83
18,TAGATTATTATACTAGTGCAAATTATTTAAGAAAAA,8.09
19,CACACAGGTAAAAAGGTGCAGTTGAAATATTCCTCA [GTGCAC_site9730],11.1
20,TTTTGTTTTAATTTTATTTGATTTTATTTGATTTAT [CACACA_negctrl_site692],6.69
21,AAATTAAAGATAAAAGTGCAAAATTATAAATTTATT,7.97
22,TTATTTACTTATTGCACACATATAAAATATATTTAT [CACACA_site3101],7.74
23,GTATATGAATAATATTTTATGGTAATTTTTTTTTTT [XGTACX_negctrl_site512],6.91
